Results filed as inconclusive are left out. Activity calls are given as the source filed them. The call rests on the fitted dose curve; in most records, active means well fitted cell-killing curve with a large enough effect; inconclusive means small, poorly fitted or top-dose-only effect, or effect the other way; inactive means no such curve, though single readings can be large or run the other way.
Test: Quantitative High-Throughput drug screen in 47 multiple myeloma cell lines against the NCATS MIPE library collection: OCIMY5_PLB cell viability assay (AID 1918988); further: nearly all actives have a fitted effect of over 65% in size
Details: OCI-MY5 myeloma viability, ATP luminescence, 48 h; series mostly up to 45.8 µM
Outline: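 500 cells/well per myeloma line exposed to pinned MIPE 4.0 compounds for 48 h at 37 °C, 5% CO2. Viability read as ATP by CellTiter-Glo luminescence, normalised to DMSO-only (100%) and media-only (0%) wells.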
Potency means the concentration at half of the fitted maximal effect.

Row | SMILES | Potency
1 | CCCCCCCCCC(=O)N[C@@H](Cc1c[nH]c2ccccc12)C(=O)N[C@H](CC(N)=O)C(=O)N[C@@H](CC(=O)O)C(=O)N[C@@H]1C(=O)NCC(=O)N[C@@H](CCCN)C(=O)N[C@@H](CC(=O)O)C(=O)N[C@H](C)C(=O)N[C@@H](CC(=O)O)C(=O)NCC(=O)N[C@H](CO)C(=O)N[C@@H]([C@@H](C)CC(=O)O)C(=O)N[C@@H](CC(=O)c2ccccc2N)C(=O)O[C@@H]1C | inactive
2 | COc1ccc(OC)c(-c2nnc3ccc(-c4ccc(OC)c(O[C@@H]5CCOC5)c4)nn23)c1 | 16.6 µM (active)
3 | CNC(=O)c1ccc(-c2cnc3ncc(Cc4ccc5ncccc5c4)n3n2)cc1F | 23.5 µM (active)
4 | Cc1nc2ccc(CN(C)c3ccc(C(=O)N[C@@H](CCC(=O)O)C(=O)O)s3)cc2c(=O)[nH]1 | 5.26 µM (active)
5 | C[C@@H]1CN(CC(=O)Nc2ccc3c(c2)Cc2cccc(-c4cc(=O)cc(N5CCOCC5)o4)c2S3)C[C@H](C)O1 | 20.9 µM (active)
6 | CC(=O)c1c(C)c2cnc(Nc3ccc(N4CCNCC4)cn3)nc2n(C2CCCC2)c1=O | 11.8 µM (active)
7 | COc1cc(C)c(Sc2cnc(NC(=O)c3ccc(CNC(C)C(C)C)cc3)s2)cc1C(=O)N1CCN(C(C)=O)CC1 (stereo not drawn) | 5.26 µM (active)
8 | COc1cc2c(cc1-c1c(C)noc1C)ncc1[nH]c(=O)n([C@H](C)c3ccccn3)c12 | 1.05 µM (active)
9 | CC(=O)OCCN1C(=O)c2c(C)nc3ccc(S(=O)(=O)N4CCOCC4)cc3c2C1=O | inactive
10 | Nc1ccc(C(=O)c2cc3c(ccc4ccccc43)[nH]2)cc1 | 2.64 µM (active)
11 | Nc1nc(NCCNc2ncc(-n3ccnc3)c(-c3ccc(Cl)cc3Cl)n2)ccc1[N+](=O)[O-] | 18.7 µM (active)
12 | Nc1ncnc2c1c(-c1cnc3[nH]ccc3c1)nn2C1CCCC1 | 3.32 µM (active)
13 | COc1cc(=C2C=c3ccccc3=N2)[nH]c1=Cc1[nH]c(C)cc1C | 0.833 µM (active)
14 | Cn1cc(-c2[nH]c3cc(NC(=O)[C@H](N)C4CCCCC4)cc4c3c2C=NNC4=O)cn1 | 1.48 µM (active)
15 | C[C@@]12O[C@@H](C[C@]1(O)CO)n1c3ccccc3c3c4c(c5c6ccccc6n2c5c31)CNC4=O | 0.526 µM (active)
16 | CN1CCN(c2cc(C(=O)Nc3ccc4c(c3)-c3c(c(C(N)=O)nn3-c3ccc(F)cc3)CC4)c(Cl)cn2)CC1 | 2.96 µM (active)
17 | CCCCc1nc2cc(C=CC(=O)NO)ccc2n1CCN(CC)CC | 0.0418 µM (active)
18 | Cn1c(CNc2ccc(C(=N)N)cc2)nc2cc(C(=O)N(CCC(=O)O)c3ccccn3)ccc21 | inactive
19 | N#Cc1c(O)c2c(-c3ccc(-c4ccccc4O)cc3)csc2[nH]c1=O | inactive
20 | O=C(C=Cc1cccnc1)NCCCCC1CCN(C(=O)c2ccccc2)CC1 | 0.0418 µM (active)
21 | Cc1ccc2nc(NC(=O)CSc3nc4c(c(=O)n3-c3ccccc3)SCC4)sc2c1 | 7.43 µM (active)
22 | CC1=C(CO)C(=O)O[C@@H]([C@@H](C)[C@H]2CC[C@H]3[C@@H]4C[C@H]5O[C@]56[C@@H](O)C=CC(=O)[C@]6(C)[C@@H]4CC[C@]23C)C1 | 0.132 µM (active)
23 | Cc1cc(Nc2nc(N[C@@H](C)c3ccc(F)cc3)c(C#N)cc2F)n[nH]1 | 4.18 µM (active)
